Inconclusive results are not listed. Values without a mark were called inactive. Activity calls are given as the source filed them. Calls follow the shape of the dose curve; as a rule, active = well fitted inhibition curve with a large enough effect; inconclusive = small, poorly fitted or top-dose-only effect; inactive = no such curve, though single readings can be large or run the other way. Starred links: 1 amine or outer side, 2 acyl side, 3 side chain; linkers in the order of their positions; H or OH if unused. Positions of bridges follow the written chain, without caps; N, C: chain ends. Non-standard residues stand in square brackets, D forms with d. Residues, ends and D or L forms follow the SMILES beside them. ξ: configuration not given here. *: point of attachment. X3 = C[C@@H](Oc1ccc([C@H](N[*:1])C(=O)[*:2])cc1)[C@]1(/C=C\C(=O)[*:3])CO1; d(aIle) = CC[C@H](C)[C@@H](N)C(=O)O; X2 = CC(C)[C@@H](O)C(C)C(=O)*; ξNMeF = CNC(Cc1ccccc1)C(=O)O; ξT = CC(O)C(N)C(=O)O; ξS = NC(CO)C(=O)O
Assay: qHTS for ATAD5 Antagonist screened against the NCATS CANVASS Library (AID 1347370); also: nearly all actives have a fitted effect of over 65% in size
Conditions: HEK293T-ATAD5-luc, 5-FUrd stimulated, luminescence, 16 h; series mostly up to 46.1 µM; activity change, negative = inhibition: at the top concentration
Description: Natural products and their derivatives continue to be wellsprings of nascent therapeutic potential. However, many laboratories have limited resources for biological evaluation, leaving their previously isolated or synthesized compounds largely or completely untested. To address this issue, the Canvass library of natural products was assembled (https://tripod.nih.gov/canvass), in collaboration with academic and industry researchers, for quantitative high-throughput screening (qHTS) across a diverse set of cell-based and biochemical assays. The pure (>85% purity by liquid chromatography/mass spectrometry [LC/MS]) Canvass library of 346 natural products were submitted by 45 academic laboratories and companies around the world. We collected pure natural products to circumvent deconvolution and structure elucidation due to time and resource limitations. The library was formatted into 1536-well plates and evaluated in 50 qHTS (in an 11-pnt concentration series) bioassays with broad scope of disease-relevant mechanisms. The resulting data set from 50 different assays was then systematically analyzed to identify overall trends and specific natural products with interesting biological activities. Reported herein are the results of each individual qHTS and their corresponding assay protocol. Human ATAD5 is a biomarker for identifying gentoxic compounds because ATAD5 protein levels increase post-transcriptionally in response to DNA damage. A cell-based assay is used to detect DNA damage inducers and genotoxic compounds as well. The assay is based upon a luciferase reporter gene under control of ATAD5 that has been stably integrated into HEK 293T cells. Luminescence intensity is proportional to ATAD5 expression. National Center for Advancing Translational Sciences (NCATS), Rockville, MD National Institute of Health (NIH), Bethesda, Maryland
ATAD5 Agonist assay protocol: 1. In a 1536 well, tissue culture treated white solid bottom plates (Greiner Bio-One North America), 5 uL of HEK293T-ATAD5 cell solution (2000 cells / well) was dispensed using the Multidrop Combi dispenser (Thermo Fisher Scientific). 2. The assay plates were incubated for 5hr at 37C, 5% CO2 to allow the cells to acclimate and attach. 3. Compounds were pin transferred (~23 nL volume) to the assay plates via Wako Pin-tool (Wako Automation, Richmond VA) equipped with a 1536 pin head. The compounds were transferred to columns 5-48 resulting in a final concentration ranging from 0.16 nM to 103 uM. DMSO was pin transferred to columns 1-4 as controls. The compound / control transfer was followed by the addition of either 1 uL of culture medium (columns 1 and 3) or 10 uM final concentration of 5-Fluorouridine (5-FUrd; column 2, 4-48), a known stabilizer of ATAD5. 4. The assay plates were further incubated in the dark at 37C, 5% CO2 for 16hr. 5. To measure cell viability, 1uL of CellTiter-Fluor (Promega) reagent was then added to the assay plates (column 1-48, rows 1-32). The assay plates were incubated in the dark for 1hr at 37C, 5% CO2. 6. A first readout of fluorescence signal was acquired via the ViewLux (PerkinElmer) plate reader using filter sets for AFC (380-400nmEx/505Em) and 1 second exposure setting. 7. To measure ATAD5 activation, 4uL of Amplite Luciferase reagent (AAT Bioquest) was then added to the assay plates (column 1-48, rows 1-32). The assay plates were further incubated in the dark at room temperature for 30min. 8.#A second readout of luminescence signal was acquired via the ViewLux plate reader using a clear emission filter, 10 second exposure setting.
% is scaled to controls: 0 for no effect and ±100 for the full control effect; potency is read from the fitted curve at half-maximal effect.

SMILES | activity change, negative = inhibition | Potency
C=C[C@H]1CN2CCc3c([nH]c4cccc(OC)c34)[C@@H]2C[C@@H]1/C(=C\OC)C(=O)OC | 1.33% | 
CCC(=O)N[C@@H](C[C@H](C)C(Cl)(Cl)Cl)C(=O)N1C(=O)C=C(OC)[C@@H]1C[C@H](C)C(Cl)Cl | -15.4% | 
C/C=C(\C)C(=O)O[C@@H]1[C@@H](O)[C@@H]2O[C@H]3[C@H](O[C@@H](CCCCC)CCCCCCC(=O)CCC(=O)OC[C@@H](O2)[C@H]1OC(=O)/C=C/c1ccccc1)O[C@H](C)[C@H](OC(C)=O)[C@@H]3O | -30.3% | 
C=CC(C)(C)[C@@]12C[C@H]3C(=O)N/C(=C/c4cnc[nH]4)C(=O)N3[C@@H]1Nc1ccccc12 | 2.67% | 
CCCC[C@@H]1CC[C@H]2CCCC(CCCO)N12 (stereo partly drawn) | 13.9% | 
C[C@]12CC(O)C3[C@@H](CC[C@@H]4C[C@@H](O)CC[C@]34CO)[C@@]1(O)CC[C@@H]2C1=CC(=O)OC1 (stereo partly drawn) |  | 13.2 µM (active)
CO[C@@]12c3c(C)cc(O)c4c(=O)occ(c34)C(=O)[C@@H]1[C@]13COC(=O)c4c(O)cc(C)c(c41)C(=O)[C@H]2[C@@H]3OC(C)=O | 9% | 
C1=C2CCCN[C@H]2C2CC1[C@H]1CCCCN1C2 (stereo partly drawn) | 21% | 
C=C[C@]12C=CCN3CC[C@@]4(c5ccccc5NC(=O)[C@@H]4C1)[C@@H]32 | -27.6% | 
C=C(C)[C@H]1C(=O)c2c3c(cc4c5c(n1c24)[C@@]1(C)[C@@H](CC[C@H]2[C@](C)(/C=C/C=C(\C)C(=O)O)[C@@H](O)CC[C@@]21C)C5)C1=CC(C)(C)OC(C)(C)[C@H]1[C@@H]3O |  | 16.6 µM (active)
CO[C@H]1C[C@H](O[C@H]2[C@@H](O)C[C@H](O[C@H]3CC[C@]4(C=O)[C@H]5CC[C@]6(C)C(C7=CC(=O)OC7)CC[C@]6(O)[C@@H]5CC[C@]4(O)C3)O[C@@H]2C)O[C@H](C)[C@H]1O[C@H]1C[C@@H](OC)[C@@H](O[C@@H]2O[C@H](CO)[C@@H](O)[C@H](O)[C@H]2O)[C@@H](C)O1 (stereo partly drawn) |  | 0.66 µM (active)
CC[C@H]1CN2CCc3c([nH]c4cccc(OC)c34)[C@@H]2C[C@@H]1/C(=C\OC)C(=O)OC | -31% | 
COC1=C(C2=C(OC)C(=O)c3cc4c(c(O)c3C2=O)C(=O)O[C@H](C)C4)C(=O)c2c(cc3c(c2O)C(=O)O[C@H](C)C3)C1=O | -4.5% [at 15.4 µM] | 
CO[C@@H](/C=C/CC/C=C/C(=O)O)[C@@H](O)[C@H](C)/C=C(\C)[C@H](O)[C@H](C)C(=O)CCCC1CC(=O)NC(=O)C1 | 10.4% | 
CCCC[C@@H](C)/C=C1/CN2CCC[C@H]2[C@@](C)(O)[C@@H]1O | 48.2% | 
CO[C@H]([C@@H](C)[C@H]1O[C@]1(C)C[C@H](C)/C=C/C=C(\C)[C@H]1O[C@@H](CC(=O)O)CC[C@@H]1C)[C@@H](C)O | 14.9% | 
CCCCC1CC[C@H]2CCCC(CCC)N12 (stereo partly drawn) | 2.39% | 
C/C=C1/CN2C3CC1C1=CCC(=O)N4c5ccccc5[C@@]3(C[C@@H]2C2=C[C@H]3C5CC6N(CC[C@@]67c6ccccc6N(C2=O)[C@@H]37)C/C5=C/C)[C@H]14 (stereo partly drawn) |  | 14.8 µM (active)
C[N+](C)(C)CCc1c[nH]c2ccccc12 | -12% | 
O[C@H]1C=C[C@@]23CCN(Cc4cc5c(cc42)OCO5)[C@@H]3C1 | -3.05% | 
C/C(=C\[C@H](C)C(=O)C[C@H](O)CC1CC(=O)NC(=O)C1)[C@@H]1OC(=O)/C=C/CC/C=C/C=C/[C@@H]1C |  | 0.105 µM (active)
CC[C@H](C)[C@H]1NC(=O)[C@@H](NC(=O)C(C)[C@H](O)C(C)C)[C@@H](C)OC(=O)C2COC(=O)CNC(=O)/C=C\[C@]3(CO3)[C@@H](C)Oc3ccc(cc3)[C@H](NC1=O)C(=O)N(C)C(Cc1ccccc1)C(=O)NC(C(C)O)C(=O)N2 (stereo partly drawn) (X2-T[d(aIle)][X3][ξNMeF][ξT][ξS]; ester 1-C; linker 3-6 via G) | -3.12% [at 27.5 µM] | 
c1ccc2nc3c(cc2c1)[nH]c1ccccc13 | 22.6% | 
CC[C@@H]1CN2CCC3(Nc4cccc(OC)c4C3=O)[C@@H]2C[C@@H]1/C(=C\OC)C(=O)OC (stereo partly drawn) | -8.95% | 
C[C@]12CCC3[C@@H](CC[C@@H]4C[C@@H](O)CC[C@]34CO)[C@@]1(O)CC[C@@H]2C1=CC(=O)OC1 (stereo partly drawn) |  | 4.17 µM (active)
C=CC(C)(C)[C@@]12C[C@H]3C(=O)N/C(=C\c4cnc[nH]4)C(=O)N3[C@@H]1Nc1ccccc12 | -17.9% | 
CO[C@H]1[C@H](O[C@H]2CC[C@]3(C=O)[C@H]4CC[C@]5(C)[C@@H](C6=CC(=O)OC6)CC[C@]5(O)[C@@H]4CC[C@]3(O)C2)O[C@H](C)[C@H](O)[C@@H]1OC |  | 0.132 µM (active)
C[C@]12CC(O)C3[C@@H](CCC4C[C@@H](O)CC[C@@]43CO)[C@@]1(O)CC[C@@H]2C1=CC(=O)OC1 (stereo partly drawn) | -21.2% | 

Reference: PubChem BioAssay (NCATS)
